PubChem BioAssay
Active and inactive are the calls of the source.

Assays:
[1] = test system: PRMT1 (protein arginine N-methyltransferase 1); assay: PRMT1 binders on small-molecule microarrays, primary screen, biochemical, small-molecule microarray, 635 nm fluorescence (AID 1088); conditions: small-molecule microarray binding, higher = more signal;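 note: binding of Prmt1 protein to compounds spotted on small-molecule microarray slides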
[2] = yeast growth modulation, basal conditions, primary screen, YJM789 clinical isolate, OD600, 24 h (AID 1089);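 note: growth of clinical yeast isolate S. cerevisiae YJM 789 seeded 1000 cells per well; test concentration not given here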; conditions: S. cerevisiae YJM789 growth, higher = more signal, called active from +8 up or from −8 down
[3] = fission yeast growth modulation, primary screen, strain 972, OD600, 24 h, no modulator (AID 1090);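 note: basal condition with compound alone and no growth modifier present; test concentration not given here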; conditions: S. pombe 972 growth, higher = more signal, called active from +8 up or from −8 down
[4] = S. cerevisiae growth modulation with rapamycin, primary screen, strain BY4716, OD600, 96 h (AID 1091); conditions: higher = more signal, called active from +8 up or from −8 down; note: test concentration not given here
[5] = target: Torsin-1A-interacting protein 2 (Homo sapiens) (UniProt Q8NFQ8); assay: LULL1 binders on small-molecule microarray, primary screen, cell lysate, human LULL1 lysate, 635/667 nm fluorescence (AID 1092); conditions: hLULL1 lysate binding, 635 nm fluorescence, higher = more signal;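 note: probe is lysate of COS7 cells overexpressing human LULL1; score merges per-feature 667 nm fluorescence with signal-to-noise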
[6] = E. coli growth modulation, two-sided OD650, primary screen, E. coli filamentation project, strain DRC41, 24 h (AID 1093); conditions: OD650, 24 h, higher = more signal, called active from +8 up or from −8 down;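 note: MC1000 strain lacking acrAB efflux and sulA so SOS filamentation is blocked; test concentration not given here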
[7] = small-molecule microarray binders of probe aLefty2, primary screen, biochemical, biotinylated probe, 635/667 nm fluorescence (AID 1094); conditions: higher = more signal;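 note: score merges spot fluorescence near 667 nm with spot signal-to-noise ratio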
[8] = test system: Noggin (protein binding on small-molecule microarray); assay: Noggin binders on small-molecule microarray, primary screen, biochemical, 635/667 nm fluorescence (AID 1095); conditions: 635 nm fluorescence, higher = more signal;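 note: score merges 667 nm feature fluorescence with signal to noise over triplicate slides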
[9] = target: Neurogenic locus notch homolog protein 3 (Homo sapiens) (UniProt Q9UM47); assay: NOTCH3 binders on small-molecule microarray, primary screen, biochemical, 635/667 nm fluorescence (AID 1096); conditions: NOTCH3 binding, 635 nm fluorescence, higher = more signal
[10] = small-molecule microarray binders of probe aEGFR, primary screen, biochemical, biotinylated probe, 635/667 nm fluorescence (AID 1097); conditions: higher = more signal;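 note: probe is a biotinylated anti-EGFR antibody binding compounds printed on slides; score combines fluorescence near 667 nm and signal to noise of each spot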
[11] = test system: Plasmodium falciparum Sir2 (PF13_0152, Sir2A); assay: pfSir2 binders on small-molecule microarrays, primary screen, biochemical, small-molecule microarray, 635 nm fluorescence (AID 1098); conditions: small-molecule microarray binding, fluorescence 635 nm; higher = more signal;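 note: score merges spot fluorescence intensity with its signal-to-noise ratio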
[12] = small-molecule microarray binders of probe aDKK1, primary screen, biochemical, biotinylated probe, 635/667 nm fluorescence (AID 1099); conditions: higher = more signal;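 note: score merges 667nm spot fluorescence with signal to noise across triplicate slides; reference of the scale not given here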
[13] = small-molecule microarray binders of probe aCHRDL2, primary screen, biochemical, biotinylated probe, 635/667 nm fluorescence (AID 1100); conditions: higher = more signal
[14] = splicing luciferase reporter signal modulators, primary screen, spliceosome inhibition project, cell-based, HEK293, splice +/- reporter (AID 1101); conditions: luminescence, 24 h, higher = more signal, called active from +8 up or from −8 down;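 note: HEK293 cells carrying a splicing-competent luciferase reporter gene; test concentration not given here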
[15] = target: Fibroblast growth factor 10 (Homo sapiens) (UniProt O15520); assay: FGF10 binders on small-molecule microarrays, primary screen, biochemical, small-molecule microarray, 635 nm fluorescence (AID 1102); conditions: FGF10 binding, fluorescence 635 nm, higher = more signal
[16] = test system: glycogen synthase kinase-3 (GSK3A per assay name; protocol says GSK3B); assay: GSK3 binders on small-molecule microarrays, primary screen, biochemical, small-molecule microarray, 635 nm fluorescence, GSK3A (AID 1103); conditions: small-molecule microarray binding, fluorescence 635 nm; higher = more signal; note: the record names both GSK3A and GSK3B
[17] = target: Epidermal growth factor receptor (Homo sapiens) (UniProt P00533); assay: EGFR binders on small-molecule microarrays, primary screen, biochemical, small-molecule microarray, 635 nm fluorescence (AID 1104); conditions: EGFR binding, higher = more signal;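 note: score merges 667 nm emission intensity with spot signal to noise over triplicate slides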
[18] = target: Follistatin-related protein 3 (Homo sapiens) (UniProt O95633); assay: FSTL3 binders on small-molecule microarrays, primary screen, biochemical, small-molecule microarray, 635 nm fluorescence (AID 1105); conditions: FSTL3 binding, higher = more signal;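 note: score merges emission near 667 nm and signal to noise per printed spot across three slides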
[19] = target: Dickkopf-related protein 1 (Homo sapiens) (UniProt O94907); assay: DKK1 binders on small-molecule microarrays, primary screen, biochemical, small-molecule microarray, 635 nm fluorescence scan (AID 1106); conditions: DKK1 binding, higher = more signal;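 note: score merges emission near 667 nm with signal to noise over three replicate slides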
[20] = test system: Inhibin beta A chain (activin A); assay: INHBA (activin A) binders on microarrays, primary screen, biochemical, small-molecule microarray, 635 nm fluorescence scan (AID 1107); conditions: small-molecule microarray binding, higher = more signal;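 note: mouse activin A protein probed at 4.33 µg/mL on printed slides; score merges bound-protein fluorescence near 667 nm with spot signal-to-noise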

Fibroblast growth factor 10 (Homo sapiens), sequence (O15520 whole entry, looked up): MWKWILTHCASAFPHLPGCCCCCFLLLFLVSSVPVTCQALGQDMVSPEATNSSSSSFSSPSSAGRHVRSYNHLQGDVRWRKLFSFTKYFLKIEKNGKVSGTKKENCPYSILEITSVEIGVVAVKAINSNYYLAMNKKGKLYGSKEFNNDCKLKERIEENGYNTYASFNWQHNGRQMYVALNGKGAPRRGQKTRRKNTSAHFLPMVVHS
Epidermal growth factor receptor (Homo sapiens), sequence (P00533 whole entry, looked up): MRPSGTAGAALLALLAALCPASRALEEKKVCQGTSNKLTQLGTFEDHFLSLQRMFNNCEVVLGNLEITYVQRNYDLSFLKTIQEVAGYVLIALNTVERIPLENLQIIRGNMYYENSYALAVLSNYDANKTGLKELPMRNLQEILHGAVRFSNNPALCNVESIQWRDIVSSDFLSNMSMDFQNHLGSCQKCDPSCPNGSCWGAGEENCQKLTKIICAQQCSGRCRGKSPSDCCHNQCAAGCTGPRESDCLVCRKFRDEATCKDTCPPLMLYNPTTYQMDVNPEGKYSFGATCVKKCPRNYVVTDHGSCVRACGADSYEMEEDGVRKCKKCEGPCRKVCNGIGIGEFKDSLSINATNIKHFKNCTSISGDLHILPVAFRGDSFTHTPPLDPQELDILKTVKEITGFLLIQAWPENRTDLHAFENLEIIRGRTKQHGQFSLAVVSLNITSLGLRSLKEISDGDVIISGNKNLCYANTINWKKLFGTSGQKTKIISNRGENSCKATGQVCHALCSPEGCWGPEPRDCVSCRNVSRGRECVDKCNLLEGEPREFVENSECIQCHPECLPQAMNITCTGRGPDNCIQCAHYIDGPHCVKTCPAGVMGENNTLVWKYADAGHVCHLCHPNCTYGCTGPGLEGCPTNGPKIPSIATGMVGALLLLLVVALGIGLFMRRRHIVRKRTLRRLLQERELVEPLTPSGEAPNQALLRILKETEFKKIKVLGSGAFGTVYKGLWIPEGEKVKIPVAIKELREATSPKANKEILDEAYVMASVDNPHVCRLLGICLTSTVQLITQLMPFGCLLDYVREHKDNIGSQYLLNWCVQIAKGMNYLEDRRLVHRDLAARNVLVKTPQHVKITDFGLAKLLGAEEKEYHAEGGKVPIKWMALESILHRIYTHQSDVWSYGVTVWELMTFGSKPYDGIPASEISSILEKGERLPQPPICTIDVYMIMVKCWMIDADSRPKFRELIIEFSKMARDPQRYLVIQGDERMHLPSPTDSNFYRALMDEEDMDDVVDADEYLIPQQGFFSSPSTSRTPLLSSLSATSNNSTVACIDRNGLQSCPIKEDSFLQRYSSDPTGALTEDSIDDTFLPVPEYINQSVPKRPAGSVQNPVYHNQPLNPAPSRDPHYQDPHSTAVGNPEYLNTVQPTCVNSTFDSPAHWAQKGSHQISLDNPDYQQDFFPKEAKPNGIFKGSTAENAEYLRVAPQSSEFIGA
Follistatin-related protein 3 (Homo sapiens), sequence (O95633 whole entry, looked up): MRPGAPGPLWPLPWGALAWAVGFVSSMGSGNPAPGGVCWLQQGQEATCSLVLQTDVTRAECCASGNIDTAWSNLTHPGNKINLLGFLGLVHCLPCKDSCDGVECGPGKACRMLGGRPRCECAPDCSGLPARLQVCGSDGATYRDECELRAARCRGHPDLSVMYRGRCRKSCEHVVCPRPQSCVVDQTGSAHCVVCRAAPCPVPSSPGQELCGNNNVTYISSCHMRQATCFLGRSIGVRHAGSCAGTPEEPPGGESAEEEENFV
Dickkopf-related protein 1 (Homo sapiens), sequence (O94907 whole entry, looked up): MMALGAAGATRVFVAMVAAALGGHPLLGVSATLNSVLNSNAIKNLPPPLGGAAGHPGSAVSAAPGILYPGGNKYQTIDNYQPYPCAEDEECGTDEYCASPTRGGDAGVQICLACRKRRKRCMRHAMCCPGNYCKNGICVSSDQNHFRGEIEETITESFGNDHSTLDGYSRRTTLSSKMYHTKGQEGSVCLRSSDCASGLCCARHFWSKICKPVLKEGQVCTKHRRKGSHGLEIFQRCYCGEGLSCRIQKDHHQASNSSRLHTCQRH
Torsin-1A-interacting protein 2 (Homo sapiens), sequence (Q8NFQ8 whole entry, looked up): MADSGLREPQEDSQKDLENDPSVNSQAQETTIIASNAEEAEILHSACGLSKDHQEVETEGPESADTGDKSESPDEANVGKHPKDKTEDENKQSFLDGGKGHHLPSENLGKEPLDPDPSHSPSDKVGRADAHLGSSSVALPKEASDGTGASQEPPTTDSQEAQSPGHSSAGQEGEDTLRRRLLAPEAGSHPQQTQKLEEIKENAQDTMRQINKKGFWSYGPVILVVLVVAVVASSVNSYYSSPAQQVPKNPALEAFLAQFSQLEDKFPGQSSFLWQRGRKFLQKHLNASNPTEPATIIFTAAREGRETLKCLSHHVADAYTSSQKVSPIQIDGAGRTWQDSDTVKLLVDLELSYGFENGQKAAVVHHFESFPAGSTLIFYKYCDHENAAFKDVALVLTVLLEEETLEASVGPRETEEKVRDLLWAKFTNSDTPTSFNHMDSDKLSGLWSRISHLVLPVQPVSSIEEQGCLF
Neurogenic locus notch homolog protein 3 (Homo sapiens), sequence (Q9UM47 whole entry, looked up): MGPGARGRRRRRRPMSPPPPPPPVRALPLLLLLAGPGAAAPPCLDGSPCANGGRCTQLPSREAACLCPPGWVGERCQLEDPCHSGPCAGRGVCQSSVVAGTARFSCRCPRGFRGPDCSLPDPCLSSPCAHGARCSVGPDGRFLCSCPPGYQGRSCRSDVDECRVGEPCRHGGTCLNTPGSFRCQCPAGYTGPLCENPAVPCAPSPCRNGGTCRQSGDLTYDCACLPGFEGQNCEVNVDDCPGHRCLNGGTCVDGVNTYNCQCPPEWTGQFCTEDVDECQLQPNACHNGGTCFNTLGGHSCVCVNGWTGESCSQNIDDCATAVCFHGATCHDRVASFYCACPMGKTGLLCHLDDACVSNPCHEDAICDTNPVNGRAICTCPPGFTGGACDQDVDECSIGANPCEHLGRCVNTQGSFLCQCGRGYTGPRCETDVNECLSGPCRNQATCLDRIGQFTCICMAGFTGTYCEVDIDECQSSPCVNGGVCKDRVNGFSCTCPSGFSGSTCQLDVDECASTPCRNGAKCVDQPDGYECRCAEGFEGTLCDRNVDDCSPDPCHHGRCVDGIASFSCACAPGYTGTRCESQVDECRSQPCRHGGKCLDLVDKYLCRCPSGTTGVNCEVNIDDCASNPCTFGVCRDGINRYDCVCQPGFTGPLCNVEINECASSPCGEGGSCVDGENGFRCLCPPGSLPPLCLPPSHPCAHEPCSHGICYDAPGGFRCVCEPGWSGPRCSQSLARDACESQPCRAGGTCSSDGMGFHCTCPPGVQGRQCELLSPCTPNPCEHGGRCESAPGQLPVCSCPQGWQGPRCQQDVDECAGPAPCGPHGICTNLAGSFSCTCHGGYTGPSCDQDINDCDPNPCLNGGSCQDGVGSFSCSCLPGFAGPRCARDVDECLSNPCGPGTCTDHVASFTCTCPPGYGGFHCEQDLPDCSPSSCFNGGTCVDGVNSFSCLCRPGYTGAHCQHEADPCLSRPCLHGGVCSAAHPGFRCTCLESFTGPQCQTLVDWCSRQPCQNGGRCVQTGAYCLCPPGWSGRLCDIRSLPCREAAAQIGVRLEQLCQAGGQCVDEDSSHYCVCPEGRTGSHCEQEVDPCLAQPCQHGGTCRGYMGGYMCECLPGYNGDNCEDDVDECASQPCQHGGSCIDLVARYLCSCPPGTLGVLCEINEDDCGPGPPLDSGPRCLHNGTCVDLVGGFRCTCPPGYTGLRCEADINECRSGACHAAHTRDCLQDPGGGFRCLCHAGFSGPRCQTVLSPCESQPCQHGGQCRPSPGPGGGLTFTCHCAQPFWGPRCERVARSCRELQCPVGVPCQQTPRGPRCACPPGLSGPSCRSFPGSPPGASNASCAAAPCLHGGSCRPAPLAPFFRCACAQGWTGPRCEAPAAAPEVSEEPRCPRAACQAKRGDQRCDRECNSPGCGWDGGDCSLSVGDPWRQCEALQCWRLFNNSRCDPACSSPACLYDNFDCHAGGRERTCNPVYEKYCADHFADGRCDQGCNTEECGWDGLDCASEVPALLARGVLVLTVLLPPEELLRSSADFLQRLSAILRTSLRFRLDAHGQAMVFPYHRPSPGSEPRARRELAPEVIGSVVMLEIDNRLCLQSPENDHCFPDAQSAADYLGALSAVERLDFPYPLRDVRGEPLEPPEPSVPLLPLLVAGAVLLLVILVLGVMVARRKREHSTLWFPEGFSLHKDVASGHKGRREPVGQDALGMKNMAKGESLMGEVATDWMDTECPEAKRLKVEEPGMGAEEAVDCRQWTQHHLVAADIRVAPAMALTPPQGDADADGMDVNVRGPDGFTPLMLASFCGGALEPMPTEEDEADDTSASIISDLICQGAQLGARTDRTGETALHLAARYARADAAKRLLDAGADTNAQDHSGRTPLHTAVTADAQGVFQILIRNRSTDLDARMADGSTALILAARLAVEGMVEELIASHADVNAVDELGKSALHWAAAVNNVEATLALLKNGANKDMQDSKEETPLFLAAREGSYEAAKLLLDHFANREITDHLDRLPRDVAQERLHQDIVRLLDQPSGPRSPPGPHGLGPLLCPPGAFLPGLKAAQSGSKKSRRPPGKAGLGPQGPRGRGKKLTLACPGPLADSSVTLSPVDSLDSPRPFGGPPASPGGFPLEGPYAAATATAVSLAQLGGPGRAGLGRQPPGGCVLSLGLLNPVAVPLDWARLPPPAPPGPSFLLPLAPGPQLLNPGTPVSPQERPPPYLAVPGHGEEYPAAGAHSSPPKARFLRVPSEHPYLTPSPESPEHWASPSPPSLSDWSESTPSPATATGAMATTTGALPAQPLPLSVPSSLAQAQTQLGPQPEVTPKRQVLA

| Structure (SMILES) | composite z-score [1] | z-score [2] | z-score [3] | z-score [4] | composite z-score [5] | z-score [6] | composite z-score [7] | composite z-score [8] | composite z-score [9] | composite z-score [10] | composite z-score [11] | composite z-score [12] | composite z-score [13] | z-score [14] | composite z-score [15] | composite z-score [16] | composite z-score [17] | composite z-score [18] | composite z-score [19] | composite z-score [20] |
| --- | --- | --- | --- | --- | --- | --- | --- | --- | --- | --- | --- | --- | --- | --- | --- | --- | --- | --- | --- | --- |
| [N-]=[N+]=NCc1ccccc1C[C@@]1(C(N)=O)N=C(c2ccc(OCCCO)cc2)O[C@@H]1c1ccccc1 | 1.56 | -0.144 (inactive) | 0.0313 (inactive) | 13.3 (active) | 3.59 | -0.412 (inactive) | 0.149 | -0.734 | -0.15 | -0.108 | 1.15 | 0.67 | 1.04 | -1.01 (inactive) | 0.001 | -0.238 | -0.892 | -0.443 | -1.38 | 0.389 |
| C=C(COC)C(=O)CC[C@@H](OC(C)=O)c1cccc(OCCO)c1 | -0.352 | 1.01 (inactive) | -0.953 (inactive) | 0.962 (inactive) | -0.329 | 0.302 (inactive) | -0.116 | -0.0606 | -0.132 | -0.211 | 0.114 | -0.0524 | 0.225 | 1.32 (inactive) | 1.38 | -0.911 | -0.934 | -0.303 | 0.227 | 1.01 |
| COc1ccc(CCNC(=O)[C@@H]2c3ccccc3C(=O)N(C3CCCCC3)[C@H]2c2ccc(CO)cc2)cc1 | 0.399 | -0.395 (inactive) | -0.838 (inactive) | 0.584 (inactive) | 3.07 | -1.14 (inactive) | -0.0671 | -0.282 | 0.366 | -0.0972 | 1.35 | 0.0099 | 0.692 | 0.43 (inactive) | 0.542 | 0.32 | -0.227 | 0.0696 | -0.487 | 0.177 |
| CCOC(=O)C[C@H]1[C@H](OC(=O)c2ccccc2-c2ccccc2)[C@@H](NC(=O)c2ccc3ccccc3n2)c2cc(OCCCO)ccc2N1C(=O)Cc1ccc(OC)cc1 | 0.115 | 0.59 (inactive) | -0.167 (inactive) | -0.0843 (inactive) | 0.346 | -0.776 (inactive) | -0.111 | 0.287 | 0.384 | -0.12 | -0.235 | 0.0006 | -0.302 | -0.378 (inactive) | 0.463 | 0.0131 | 0.238 | 0.176 | 0.0349 | 0.711 |
| CC[C@@H]1O[Si](C(C)C)(C(C)C)c2c1cc(-c1cc(C)c(OC)c(C)c1)nc2-c1ccc(Oc2ccccc2)cc1 | -0.0555 | 0.0662 (inactive) | 0.131 (inactive) | -0.798 (inactive) | -0.346 | -0.333 (inactive) | -0.123 | 0.0174 | 0.0178 | -0.162 | -0.551 | 0.825 | -0.0144 | -0.166 (inactive) | 0.0008 | -0.732 | -0.451 | -0.452 | -0.497 | 0.135 |
